Among the data in PubChem BioAssay (NCATS) are Potency and activity change, negative = cell killing values, retold here.

Where “and” joins values, the source holds several entries; their conditions need not be identical. Equal entries are not always repeated. Results filed as inconclusive are left out. Values without a mark were called inactive. Calls of active or inactive are those of the source. Calls follow the shape of the dose curve; as a rule, active = well fitted inhibition curve with a large enough effect; inconclusive = small, poorly fitted or top-dose-only effect; inactive = no such curve, though single readings can be large or run the other way. Where a SMILES comes first, the peptide text is derived from it. [ ]: non-standard residue; d: D form. The star is where a group is joined. Hyp = O=C(O)[CH]1C[CH](O)CN1; Phe(ol) = N[CH](CO)Cc1ccccc1; Iva = CC[C](C)(N)C(=O)O; Cbz = O=C(OCc1ccccc1)*; Aib = CC(C)(N)C(=O)O; CH2Cl = ClC*
% is scaled to controls: 0 for no effect and ±100 for the full control effect; potency is read from the fitted curve at half-maximal effect.

A short description of this test: Primary qHTS for inhibitors of nuclear receptor binding SET domain protein 2 (NSD2) in an RCH-ACV wild type WT cells (2C) (AID 1645877). Also: nearly all actives have a fitted effect of over 70% in size. As to conditions: RCH-ACV (leukaemia line) NSD2 WT (2C) viability, CellTiter-Glo, 72 h; series mostly up to 44.9 µM.
For the compound `COCCNCc1ccc(-c2cc3nccc(Oc4ccc(NC(=O)C5(C(=O)Nc6ccc(F)cc6)CC5)cc4F)c3s2)nc1`, the Potency is 2.63 µM (active). Still for that read-out and setting: next, `C=C1C(=O)OC2C1CCC1(C)C(O)CCC(=C)C21` (stereo not drawn): 16.3 µM (active); `C=C1C(=O)O[C@@H]2[C@H]1CC[C@H](C)[C@]1(CCC(=O)O1)C2(C)O` (stereo partly drawn): 14.5 µM (active).

For the compound `CC(=O)OC[C@]12[C@H](OC(C)=O)C(=O)[C@@H]3[C@@H](O)[C@@]14O[C@@]3(C)COC(=O)c1cccnc1[C@@H](C)[C@H](C)C(=O)O[C@@H]([C@H](O)[C@@H]2OC(C)=O)[C@]4(C)O`, the Potency was 5.41 µM (active). On the same count and under the same terms, next, `CC1OC(=O)C[C@@H]2C(C(=O)O)=CO[C@@H](O[C@H]3O[C@H](CO)[C@@H](O)[C@H](O)[C@H]3O)[C@H]12` (stereo partly drawn): “inactive”.

With `CC(C)NC(=O)N1CC[C@H](N=C2Nc3cc(F)ccc3N(CC(F)F)c3ccc(Cl)cc32)C1`, the activity change, negative = cell killing is 1.84% [at 9.23 µM].

As for `CN1CCN(Cc2ccc(NC(=O)Cc3ccc(Oc4cc(NC(=O)C5CC5)ncn4)cc3)cc2C(F)(F)F)CC1`, the Potency was 0.817 µM (active). Regarding `Cn1cc(-c2cnn3c(N)c(Br)c([C@@H]4CCCNC4)nc23)cn1`, the Potency was 1.15 µM (active) and 4.17 µM (active). Consider `CC[C@H]1OC(=O)[C@H](C)[C@@H](O[C@H]2C[C@@](C)(OC)[C@@H](O)[C@H](C)O2)[C@H](C)[C@@H](O[C@H]2O[C@H](C)C[C@H](N(C)C)[C@H]2O)[C@](C)(O)C[C@@H](C)C(=O)[C@H](C)[C@@H](O)[C@]1(C)O`, for which the Potency entry was “inactive”.

In the case of `CC(C)C[C@H](NC(=O)CNC(=O)OCc1ccccc1)C(=O)N[C@@H](Cc1ccccc1)C(=O)CCl` (Cbz-Gly-Leu-Phe-CH2Cl), the Potency is 3.65 µM (active). The same measure, in the same setting: next, `CC1(C)C2CCC(CO[C@@H]3O[C@H](CO[C@@H]4OC[C@](O)(CO)[C@H]4O)[C@@H](O)[C@H](O)[C@H]3O)C1C2` (stereo partly drawn): “inactive”; `C[C@]12CC[C@@H]3c4ccc(O)c(O)c4CC[C@H]3[C@@H]1CCC2=O`: 11.5 µM (active); `C=C1C(=O)OC2/C=C(\C)CC/C=C(\C)CC(OC(C)=O)C12` (stereo not drawn): 6.49 µM (active). With `O=C(Nc1cccc(C(F)(F)F)c1)Nc1ccc(Br)cc1-c1nn[nH]n1`, the Potency entry was “inactive”. As to `CC(C)(C)Sc1c(CC(C)(C)C(=O)O)n(Cc2ccc(Cl)cc2)c2ccc(OCc3ccc4ccccc4n3)cc12`, the Potency result is “inactive”. The same measure, in the same setting: next, `CCNC(=O)C#Cc1ccc2c(C(=Nc3ccc(CN(C)C)cc3)c3ccccc3)c(O)[nH]c2c1`: 0.0102 µM (active); `Cc1cc(-c2ncc(-c3cccnc3)cc2/C=C/c2ccccc2)cnc1-c1cccnc1`: “inactive”; `C[C@H]1CC[C@@]2(OC1)O[C@H]1CC3[C@@H]4CC[C@@H]5C[C@@H](O[C@@H]6O[C@H](CO)[C@@H](O[C@@H]7O[C@@H](C)[C@H](O)[C@@H](O)[C@H]7O)[C@H](O)[C@H]6O[C@@H]6O[C@H](CO)[C@@H](O)[C@H](O)[C@H]6O)CC[C@]5(C)C4CC[C@]3(C)[C@H]1[C@@H]2C` (stereo partly drawn): 3.88 µM (active). For `CC(C)CC(=O)c1c(O)cc2c(c1O)C(CC(C)C)C1=C(O2)C(C)(C)C(=O)C(C)(C)C1=O` (stereo not drawn), the Potency is 7.96 µM (active). As to `CCC(C)(NC(=O)C(CCC(N)=O)NC(=O)C1CC(O)CN1C(=O)C(C)(C)NC(=O)C(C)(C)NC(=O)C(CC(C)C)NC(=O)CNC(=O)C(NC(=O)C(C)(C)NC(=O)C(C)(C)NC(=O)C(C)(C)NC(=O)C(Cc1ccccc1)NC(C)=O)C(C)C)C(=O)N1CC(O)CC1C(=O)NC(C)(C)C(=O)NC(CO)Cc1ccccc1` (stereo not drawn) (Ac-F[Aib][Aib][Aib]VGL[Aib][Aib][Hyp]Q[Iva][Hyp][Aib][Phe(ol)]; configuration not given here), the activity change, negative = cell killing was -29.8% [at 9.23 µM]. `CCn1c2ccccc2c2cc(Nc3ccnc(NCCCN4CCOCC4)n3)ccc21`: the Potency was 8.17 µM (active). The same measure, in the same setting: next, `CNC(=O)c1ccc2c(c1)CCO[C@H]2CCN1CCN(c2ccc(OC)cc2)CC1`: “inactive”. On to `C=C1CC2OC(=O)C(=C)C2C(OC(=O)/C(C)=C\C)CC2(C)OC1=CC2=O` (stereo not drawn), for which the Potency is 1.01 µM (active).
